Results: PubChem BioAssay (NCI)
The panel holds about 79,000 compounds, 15% with a hit somewhere; the sample as a whole holds those more often. Activity calls are given as the source filed them. No stated cut-off is given here; in the data, active means growth inhibition above about 70%; inactive means the rest.

Assays:
[1] = NCI Yeast Anticancer Drug Screen. Data for the rad52 strain (AID 147);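 further: 0% = growth of vehicle-treated control cultures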; conditions: S. cerevisiae rad52 mutant growth inhibition, active compounds read high
Procedure, shortened: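 Genetically altered yeast (DNA damage repair defect) treated with compound; inhibition calculated relative to vehicle.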

[2] = NCI Yeast Anticancer Drug Screen. Data for the wt1 strain (AID 149);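 further: 0% = growth of vehicle-treated wt1 cultures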; conditions: S. cerevisiae wt1 strain (SPY 50644) growth inhibition, active compounds read high
Procedure, shortened: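 Each compound is tested on wt1 yeast and the loss of growth versus vehicle gives the inhibition value.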

[3] = NCI Yeast Anticancer Drug Screen. Data for the rad50EPP+ strain (AID 151);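 further: 0% = growth of vehicle-treated control cultures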; conditions: S. cerevisiae rad50 mutant strain, active compounds read high
Procedure, shortened: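 Strain rad50EPP+; compound exposure; % growth inhibition vs vehicle.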

[4] = NCI Yeast Anticancer Drug Screen. Data for the mgt1 strain (AID 153); conditions: S. cerevisiae mgt1 mutant growth inhibition, active compounds read high
Procedure, shortened: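 Read-out: yeast growth inhibition vs vehicle control. Strain mgt1, drawn from a panel altered in DNA damage repair or cell cycle control.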

[5] = NCI Yeast Anticancer Drug Screen. Data for the rad50 strain (AID 155);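 further: 0% = growth of vehicle-only cultures of the same strain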; conditions: S. cerevisiae rad50 strain growth inhibition, active compounds read high
Procedure, shortened: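 Vehicle-treated cultures provide the reference for the growth inhibition reported for compound-exposed, repair-deficient yeast.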

[6] = NCI Yeast Anticancer Drug Screen. Data for the mec2-1 strain (AID 157); conditions: S. cerevisiae mec2-1 strain, active compounds read high
Procedure, shortened: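 Cells of the genetically defined mec2-1 yeast strain are incubated with test compound. Inhibition of growth is calculated against vehicle-treated controls.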

[7] = NCI Yeast Anticancer Drug Screen. Data for the rad14 strain (AID 159);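 further: 0% = growth of vehicle-treated control cultures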; conditions: S. cerevisiae rad14 strain growth inhibition, active compounds read high
Procedure, shortened: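 Inhibition of growth is reported for a repair-deficient yeast mutant following compound treatment, calculated relative to cultures that received vehicle.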

[8] = NCI Yeast Anticancer Drug Screen. Data for the sgs1 mgt1 strain (AID 161);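 further: 0% = growth of cultures given vehicle only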; conditions: S. cerevisiae sgs1 mgt1 strain, active compounds read high
Procedure, shortened: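 Read-out: growth inhibition vs vehicle controls. Cells: mutant yeast strain deficient in DNA damage repair.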

[9] = NCI Yeast Anticancer Drug Screen. Data for the CLN2oe strain (AID 163);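 further: 0% = growth of vehicle-only control cultures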; conditions: S. cerevisiae CLN2oe strain, active compounds read high
Procedure, shortened: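 Strain altered in cell-cycle control, incubated with compound; growth compared to solvent-treated controls.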

[10] = NCI Yeast Anticancer Drug Screen. Data for the cln2 rad14 strain (AID 165);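 further: 0% = growth equal to vehicle treated cultures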; conditions: S. cerevisiae cln2 rad14 strain, active compounds read high
Procedure, shortened: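 The screen exposed genetically defined yeast (cln2 rad14) to test compounds and scored growth inhibition relative to vehicle-treated controls.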

[11] = NCI Yeast Anticancer Drug Screen. Data for the bub3 strain (AID 167); conditions: S. cerevisiae bub3 mutant strain, active compounds read high
Procedure, shortened: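 Mutant yeast screening strain plus compound; vehicle-treated cultures serve as the 0% inhibition reference.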

[12] = NCI Yeast Anticancer Drug Screen. Data for the wt2 strain (AID 169); conditions: S. cerevisiae wt2 strain growth inhibition, active compounds read high
Procedure, shortened: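 Steps: yeast strain treated with compound; growth recorded; inhibition calculated relative to cultures given vehicle alone.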

[13] = NCI Yeast Anticancer Drug Screen. Data for the sgs1 strain (AID 173);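 further: 0% = growth of vehicle-only control cultures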; conditions: S. cerevisiae sgs1 mutant, active compounds read high
Procedure, shortened: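 Inhibition of yeast growth served as the measure. The mutant strain was treated with each compound, and growth was normalised to cultures receiving vehicle alone.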

[14] = NCI Yeast Anticancer Drug Screen. Data for the mlh1 rad18 strain (AID 175); conditions: S. cerevisiae mlh1 rad18 strain growth inhibition, active compounds read high
Procedure, shortened: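 Compound-treated yeast growth, normalised to vehicle controls. Strain bears defined DNA repair mutations.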

[15] = NCI Yeast Anticancer Drug Screen. Data for the rad18 strain (AID 177); conditions: S. cerevisiae rad18 mutant growth inhibition, active compounds read high
Procedure, shortened: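 Inhibition values reflect reduced yeast growth compared with vehicle-treated controls, using a strain engineered with a DNA damage repair defect.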

[16] = at 5.0 µM (retest, dose inferred, filed as 0.5)
[17] = at 50.0 µM (retest, dose inferred, filed as 5.0)

Measured: growth inhibition

O=C(C(Cl)=C(N1CCCCC1)N1CCCCC1)C(Cl)Cl
active: [5]; [17] 99% | [6]; [17] 99% | [6]; at 50.0 µM 70.7% | [8]; [17] 99% | [8]; at 50.0 µM 85.2% | [10]; [17] 99% | [11]; [17] 99% | [14]; [17] 99% | [14]; at 50.0 µM 81.3%
inactive: [1]; at 1.2 µM 2% | [1]; at 3.7 µM 6% | [1]; at 11.0 µM 5% | [1]; at 33.0 µM 3% | [1]; at 100.0 µM 2% | [2]; at 1.2 µM -2% | [2]; at 3.7 µM 0% | [2]; at 11.0 µM -1% | [2]; at 33.0 µM -1% | [2]; at 100.0 µM 1% | [3]; at 1.2 µM 1% | [3]; at 3.7 µM 1% | [3]; at 11.0 µM 3% | [3]; at 33.0 µM 3% | [3]; at 100.0 µM 5% | [4]; at 1.2 µM -3% | [4]; at 3.7 µM -1% | [4]; at 11.0 µM -4% | [4]; at 33.0 µM -3% | [4]; at 100.0 µM 2% | [5]; at 1.2 µM 3% | [5]; at 3.7 µM 6% | [5]; [16] 69% | [5]; at 11.0 µM -2% | [5]; at 33.0 µM 5% | [5]; at 50.0 µM 64.4% | [5]; at 100.0 µM 3% | [6]; at 1.2 µM 2% | [6]; at 3.7 µM -2% | [6]; [16] 11% | [6]; at 11.0 µM -3% | [6]; at 33.0 µM -6% | [6]; at 100.0 µM -2% | [7]; at 1.2 µM -3% | [7]; at 3.7 µM -1% | [7]; at 11.0 µM 3% | [7]; at 33.0 µM -2% | [7]; at 100.0 µM -1% | [8]; [16] -6% | [9]; at 1.2 µM 2% | [9]; at 3.7 µM 4% | [9]; at 11.0 µM 3% | [9]; at 33.0 µM 1% | [9]; at 100.0 µM 9% | [10]; [16] 7% | [10]; at 50.0 µM 23.9% | [11]; at 1.2 µM -5% | [11]; at 3.7 µM 2% | [11]; [16] -5% | [11]; at 11.0 µM 9% | [11]; at 33.0 µM 4% | [11]; at 50.0 µM 68.1% | [11]; at 100.0 µM 2% | [12]; at 1.2 µM -1% | [12]; at 3.7 µM 1% | [12]; at 11.0 µM 2% | [12]; at 33.0 µM 2% | [12]; at 100.0 µM 2% | [13]; at 1.2 µM -50% | [13]; at 3.7 µM -3% | [13]; at 11.0 µM -2% | [13]; at 33.0 µM -4% | [13]; at 100.0 µM -1% | [14]; [16] 48% | [15]; at 1.2 µM -2% | [15]; at 3.7 µM 1% | [15]; at 11.0 µM -2% | [15]; at 33.0 µM -15% | [15]; at 100.0 µM -1%

C[n+]1c(/C=C/c2ccc(/C=N/NC(=O)c3ccc(C(=O)N/N=C/c4ccc(/C=C/c5cn6ccccc6[n+]5C)cc4)cc3)cc2)cn2ccccc21
active: [1]; at 1.2 µM 80% | [1]; at 3.7 µM 97% | [1]; at 11.0 µM 97% | [1]; at 33.0 µM 96% | [1]; at 100.0 µM 93% | [2]; at 3.7 µM 88% | [2]; at 11.0 µM 95% | [2]; at 33.0 µM 97% | [2]; at 100.0 µM 95% | [3]; at 3.7 µM 97% | [3]; at 11.0 µM 95% | [3]; at 33.0 µM 95% | [3]; at 100.0 µM 91% | [4]; at 3.7 µM 99% | [4]; at 11.0 µM 99% | [4]; at 33.0 µM 97% | [4]; at 100.0 µM 94% | [5]; at 1.2 µM 87% | [5]; at 3.7 µM 98% | [5]; [16] 79% | [5]; at 11.0 µM 97% | [5]; at 33.0 µM 95% | [5]; [17] 96% | [5]; at 50.0 µM 88.7% | [5]; at 100.0 µM 89% | [6]; at 3.7 µM 99% | [6]; [16] 92% | [6]; at 11.0 µM 98% | [6]; at 33.0 µM 97% | [6]; [17] 98% | [6]; at 50.0 µM 90.8% | [6]; at 100.0 µM 94% | [7]; at 3.7 µM 98% | [7]; at 11.0 µM 97% | [7]; at 33.0 µM 97% | [7]; at 100.0 µM 92% | [8]; [17] 98% | [8]; at 50.0 µM 85.7% | [9]; at 3.7 µM 91% | [9]; at 11.0 µM 91% | [9]; at 33.0 µM 95% | [9]; at 100.0 µM 89% | [10]; [17] 98% | [10]; at 50.0 µM 85.7% | [11]; at 3.7 µM 98% | [11]; at 11.0 µM 98% | [11]; at 33.0 µM 97% | [11]; at 50.0 µM 90.9% | [11]; at 100.0 µM 93%
inactive: [2]; at 1.2 µM 25% | [3]; at 1.2 µM 58% | [4]; at 1.2 µM 42% | [6]; at 1.2 µM 62% | [7]; at 1.2 µM 62% | [8]; [16] 64% | [9]; at 1.2 µM 47% | [10]; [16] 33% | [11]; at 1.2 µM 41% | [11]; [16] 8% | [11]; [17] 4%
